Source: PubChem (National Center for Advancing Translational Sciences (NCATS))
Only some compounds are listed: those with a hit (about 14% of all), similar ones and a draw of the others.
Lassa entry inh: inhibitors of Lassa virus binding or cell entry; Lassa virus pseudotype entry inhibition, cell reporter; Potency, µM (highest dose often 37.9 µM), for inactives: at the top dose activity change, negative = inhibition, most hits filed as inhibitors; hit rate 1.2% among 300,000; AID 540256; calls by dose curve; tested in HEK293 cells; also: potency is read from the fitted curve at half-maximal effect; nearly all actives have a fitted effect of over 50% in size
Pf growth 48h: P. falciparum growth inhibition at 48 hours (one generation). Potency, µM (titrated, usually from 28.7 µM), for inactives: at the highest dose activity change, negative = inhibition, most hits filed as inhibitors. P. falciparum luciferase growth in erythrocytes, 48 h. hit rate 5.9% among 310,000; also: potency is read from the fitted curve at half-maximal effect
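Read-out is firefly luciferase luminescence from an integrated reporter in P. falciparum, so falling signal marks reduced parasite growth. Infected erythrocytes were at 2% hematocrit and 0.1% parasitemia (final) in Albumax-supplemented RPMI 1640.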
Marburg entry inh: Marburg virus entry inhibition; AID 540276; hit rate 1.8% among 300,000; Marburg virus pseudotyped entry inhibition, cell reporter; Potency, µM (top dose mostly 37.8 µM), for the others: at the top dose activity change, negative = inhibition, hits mostly inhibitors; calls by dose curve; tested in HEK293 cells; also: potency is read from the fitted curve at half-maximal effect
Pf growth 96h: P. falciparum growth inhibition at 96 hour, primary screen for plastid delayed-death inhibitors. P. falciparum luciferase reporter growth, 96 h. Potency, µM (series often up to 28.7 µM), for the others: at the highest dose activity change, negative = inhibition, most hits filed as inhibitors. hit rate 6.9% among 320,000; also: potency is read from the fitted curve at half-maximal effect
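Luminescence readout: decreased luciferase signal marks inhibited growth of reporter-expressing P. falciparum in infected red cells (2% hematocrit, 0.05% parasitemia final), exposed to compound two generations (96 h, 37 C, 5% CO2).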
HCMV inh: human cytomegalovirus inhibition; activity change, negative = inhibition, % at 57.5 µM; HFF cells, HCMV-luciferase reporter, 72 h; stronger effect = lower value; hit rate 4.5% among 410,000; in the data active = activity change below about -60%; inconclusive = no clear call, values can overlap the other calls; inactive = above about -39%
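Inhibition of viral replication was scored as loss of reporter luminescence in HFFs infected with HCMV-luciferase (MOI 1 PFU/cell) for 72 h; compounds tested at 2 doses, normalized to buffer and Salinomycin controls.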
HCV inh: inhibitors of hepatitis C virus infection | hit rate 3.4% among 340,000 | Potency, µM (series often up to 41.8 µM), inactives show at the highest dose activity change, negative = inhibition, hits mostly inhibitors | Huh7.5.1 HCVcc-Cre infection, luciferase reporter, 44 h; also: potency is read from the fitted curve at half-maximal effect
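Compounds are dispensed onto cells plated 4 h earlier at 1,000 per well, with HCVcc-Cre virus (about 0.5 moi) added next. Following 44 h of culture, luminescent signal is measured for 15 sec after 15 min with substrate at room temperature.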
An asterisk follows results filed as active; i = inactive; ? = inconclusive; / = no result shown; [ ] = dose if it differs, or a comment. Unless noted, calls follow the shape of the dose curve; as a rule, active = well fitted inhibition curve with a large enough effect; inconclusive = small, poorly fitted or top-dose-only effect, or another doubt; inactive = no such curve, though single readings can be large or run the other way. % is scaled to controls: 0 for no effect and ±100 for the full control effect.

SMILES	Lassa entry inh	Pf growth 48h	Marburg entry inh	Pf growth 96h	HCMV inh	HCV inh
CNC(=O)c1cc(Oc2ccc(NC(=O)c3[nH]c(-c4ccccc4)c4c3C(=O)N(C)C4=O)cc2)ccn1	/	/	/	/	15.0	/
CCc1ccc(NC(=O)C2=CC(c3ccc(OC)c(OC)c3)=NS(=O)(=O)N2C)cc1	/	-8.1%	/	-21.5%	?	5.62µM*
COCC(C)n1c(SCC(=O)NCCC2=CCCCC2)nc2ccccc2c1=O (configuration not stated)	14.6%	/	-28.5%	8.28µM*	-14.4	-2.5%
O=C(/C=C/c1ccc(Cl)cc1)NC(=S)Nc1ccc(N2CCOCC2)c(Cl)c1	?	0.0%	?	10.4µM*	?	3.4%
COc1cc(CN2CCN(C(c3ccccc3)c3ccccc3)CC2)cc(OC)c1OC	/	?	/	4.65µM*	-4.9	-15.0%
C[C@H]1CN([C@@H](C)CO)S(=O)(=O)c2ccc(C#CC3(O)CCCC3)cc2O[C@@H]1CN(C)C(=O)Cc1cccnc1	/	/	/	/	-11.2	/
Cc1ccsc1CN(C(=O)c1oc2ccc(F)cc2c1C)C1CCS(=O)(=O)C1 (configuration not stated)	?	/	-12.0%[46.1 µM]	/	32.9	/
Cc1cccc2c1N(C)C(=O)C2=O	-5.0%	16.6%	9.0%[46.1 µM]	11.1%	-17.3	13.0%
O=C(Cc1ccccc1[N+](=O)[O-])c1ccccc1[N+](=O)[O-]	/	/	/	/	-13.8	/
Cc1nc2ncnn2c(N2CCN(C(c3ccccc3)c3ccccc3)CC2)c1C	?	?	-5.5%	0.37µM*	-69.5*	?
Cc1ccc(NC2=C(C(=O)c3ccccc3)N(C)S(=O)(=O)c3ccccc32)cc1	-28.7%	9.28µM*	?	11.7µM*	?	11.2µM*
Cc1cc2cc(C(c3nnnn3CC3CCCO3)N3CCCc4ccccc43)c(=O)[nH]c2cc1C (configuration not stated)	?	?	?	-20.9%	37.4	0.9%
CN(C)CCCCOc1ccc(F)cc1	6.1%	-18.9%	0.0%[46.1 µM]	11.7µM*	-6.8	-9.5%
COCCNc1nc(Nc2ccc(C)cc2C)c2sccc2n1	/	/	/	/	-76.0*	/
CCc1nc2c(OCC(=O)c3ccc(Cl)cc3Cl)cccn2c1N(C)C(=O)COc1ccccc1	/	/	/	/	-5.3	/
CCN(CC)C(=O)Cn1cc(SCC(=O)Nc2ccc(C)cc2)c2ccccc21	10.1%[46.1 µM]	/	/	/	-0.5	/
C/C(=N\Nc1nc(C)cc(C)n1)c1ccc(N2CCOCC2)cc1	/	?	/	?	-68.6*	-20.1%
CN1CCc2c(sc3nc(SCC(N)=O)n(-c4ccccc4)c(=O)c23)C1	-8.5%	?	-3.8%	/	10.6	?
Fc1ccc(CN2CCc3nc(N4CCN(c5ccccc5F)CC4)ncc3C2)c(F)c1	5.6%[46.1 µM]	/	/	/	-22.9	/
COC(=O)c1cn(C(=O)c2ccc(OC)cc2)c2ccccc12	-19.5%[46.1 µM]	-2.9%	?	?	-65.5*	?
CCn1c2c(c(=N)c3c1CCC3)CCC2	2.0%	0.465µM*	?	0.185µM*	-83.9*	1.7%
O=C(O)CCCC(=O)OCCCc1cc2ccccc2c(=O)o1	/	/	/	/	-3.1	/
CCCCCCCn1c2c(c(=N)c3c1CCC3)CCCC2	?	0.294µM*	?	6.4%	-94.9*	4.47µM*
COc1ccc(Cl)cc1NC(=O)Cn1c(=O)n(CCC(=O)NCc2ccc3c(c2)OCO3)c(=O)c2ccccc21	-0.7%[46.1 µM]	/	-20.4%[46.1 µM]	/	-63.7*	/
CCCCCCCCCn1c2c(c(=N)c3c1CCC3)CCC2	1.41µM*	0.294µM*	?	0.131µM*	/	0.891µM*
COc1cc(/C=N/NC(=O)c2ccncc2)ccc1OC(C)=O	/	7.9%	/	?	-11.2	9.2%
CCOc1ccc(Oc2cc(NC(=O)c3ccco3)cc([N+](=O)[O-])c2)cc1	?	6.57µM*	-7.7%	1.65µM*	7.3	?
Cc1ccc2nc(SCC(=O)c3c[nH]c4ccccc34)[nH]c2c1	?	2.94µM*	-13.6%[46.1 µM]	?	82.4	-1.7%
CCC(C)(C)NC(=O)CN(C(=O)CCC(=O)Nc1nccs1)c1ccccc1C	4.1%	-24.3%	4.5%	10.4µM*	13.3	25.9%
